{"source": "paper PMC12136788", "binders": {"B1": {"name": "chr11:61866962:61867357:+|3pUTR|ENSG00000134824|msi1|FALSE|unique (ssRNA)", "RNA": "GGGAGUUCUACAGUCCGACGAUCAGAUUCAGGGGAAGGGCAGGCACCAACAACUCAGAAUGGGGGCUUUCGGGGAGGGCGCCUAGUCCCCCCAGCUCUAAGCAGCCAGGAGGGACCUGCAUCUAAGCAUCUGGGUUGCCAUGGCAACAGAGGAUUGAGCAUCA"}, "B2": {"name": "chr2:32508095:32508220:+|CDS|ENSG00000115760|unk|total|mutant (ssRNA)", "RNA": "GGGAGUUCUACAGUCCGACGAUCAGCCGAAGCCGCUUCUGCUGUCUGCCUCCGACUACAUCGUCCACGGGAUGCCAGCACAUCCGGCCUUUCACAAAUUAAAUUAUUGGGGCUCACUGCUUUUGGUACCACCUCUUCUGCAACCAACAGAGGAUUGAGCAUCA"}, "B3": {"name": "chr14:92797766:92797867:+|CDS|ENSG00000066455|msi1|total|mutant (ssRNA)", "RNA": "GGGAGUUCUACAGUCCGACGAUCCAUUUUGUGCGAAGAAAAAAGUCAGAACCUGAUGAUGAGCUGCUGUUUGAUUUUCUUAACCGUUCACAGAAGGAGCCUACCGGGAGGGUGGAAAUCAGAAAGGAAAAAGGCAAGACACCUCAACAGAGGAUUGAGCAUCA"}, "B4": {"name": "chr18:70325936:70326038:+|CDS|ENSG00000170677|unk|total|mutant (ssRNA)", "RNA": "GGGAGUUCUACAGUCCGACGAUCAGCUUUCGCUCCCAUGGUAAAACACUUCACACCCGAAUUGAGCACUCAAAUGGCCGGUUCCGCUUUUAUGAACAGCCAGAUGUGGAAGGACAUACGUCCACCGUUGAUCUAAUUGAGCAUCAACAGAGGAUUGAGCAUCA"}, "B5": {"name": "chr11:43405833:43405939:+|CDS|ENSG00000052841|unk|FALSE|unique (ssRNA)", "RNA": "GGGAGUUCUACAGUCCGACGAUCGGCCCAAACCCCUGACUGUUCCAUAACUGACUUCAGAAAAAGCCACACUCUGUCCUACUUAGUCAAAGAAUUAGAGGUUCGCAUGGAUCUGAAAGCCAAAAUGCCAGAUGACCAUGCACGCAACAGAGGAUUGAGCAUCA"}, "B6": {"name": "chr6:1612588:1612689:+|3pUTR|ENSG00000054598|msi1|total|mutant (ssRNA)", "RNA": "GGGAGUUCUACAGUCCGACGAUCUUUAUUCAUGGACUUGUUUUAAAAUGUAAAUUGCAACACCGUAAUUUAUUUUUAAUUUGCCGUUGGAUGUCGUGGACCAAACGCCAGAAAGUGUUCCCAAAACCUGACGUUAAAUUGCCUCAACAGAGGAUUGAGCAUCA"}, "B7": {"name": "chr2:111862450:111862553:-|CDS|ENSG00000153107|unk|FALSE|unique (ssRNA)", "RNA": "GGGAGUUCUACAGUCCGACGAUCUCUUUUUCAGGGGUGCAAAGGUUCAACAUUUCAAGCCAUAAUCAGUCUCCAAAGAGACAUAGUAUUUCUCAUUCUCCAAAUAGUAAUUCUAAUGGCUCCUUUCUUGCACCAGAAACGGAGCAACAGAGGAUUGAGCAUCA"}, "B8": {"name": "chr7:83961326:83961382:-|CDS_3pUTR|ENSG00000075213|msi1_unk|FALSE|overlapping (ssRNA)", "RNA": "GGGAGUUCUACAGUCCGACGAUCAAACAGGAGGACCCACGAAUUUGAGAGGGCACCCAGGAGUGUCUGAGCUGCAUUACCUCUAGAAACCUCAAACAAGUAGAAACUUGCCUAGACAAUAACUGGAAAAACAAAUGCAAUAUACAACAGAGGAUUGAGCAUCA"}, "B9": {"name": "ENSG00000124766:be:win_3951|3pUTR|ENSG00000124766|bound_else_gene|NA|bound_elsewhere_windowed (ssRNA)", "RNA": "GGGAGUUCUACAGUCCGACGAUCGUUUGGGGGAAAAAAAAGAAAAAAUCAUGCCAGCUAAUCAUGUCAAGUUCACUGCCUGUCAGAUUGUUGAUAUAUACCUUCUGUAAAUAACUUUUUUUGAGAAGGAAAUAAAAUCAGCUGCAACAGAGGAUUGAGCAUCA"}, "B10": {"name": "chr17:29262523:29262623:-|3pUTR|ENSG00000108256|msi1_unk|FALSE|overlapping (ssRNA)", "RNA": "GGGAGUUCUACAGUCCGACGAUCACUUUGACUGAUAUUGUAAUUUUCAAAUGUAUAAUAUGUUUACAGAUGUGCCCUGCAUUUAGUCUGCCUUGUUCCUAUUUUGAUUUUUGUUGAGUCUCCUGCCUGCUUGCCAAAAGCUAGCAACAGAGGAUUGAGCAUCA"}, "B11": {"name": "chrX:149581652:149582231:-|three_prime_utr|ENSG00000267978|control|control|control (ssRNA)", "RNA": "GGGAGUUCUACAGUCCGACGAUCCAAAUGUUCUUUUAAUGGUCAGUUUAAUGAACUUCACCAUCGAAGUUAAUGAAUGACAGUAGUCACACAUAUUGCUGUUUAUGUUAUUUAGGAGUAAGAUUCUUGCUUUUGAGUCACAUGCAACAGAGGAUUGAGCAUCA"}, "B12": {"name": "chr15:48879495:48879609:+|3pUTR|ENSG00000255302|msi1|total|mutant (ssRNA)", "RNA": "GGGAGUUCUACAGUCCGACGAUCGACACUAAAUGUGUGUGAAUGUACAAAGAAAACAAACCAUUGCUUAUGCUGUUAUAUACCCGAGAAAUUUUGUUUUGCUUGCUGUUUUAACUUGACAGAUGAAGGACUUCCGUUGAACUUCAACAGAGGAUUGAGCAUCA"}, "B13": {"name": "chr16:87831719:87831834:-|3pUTR|ENSG00000103257|msi1_unk|FALSE|overlapping (ssRNA)", "RNA": "GGGAGUUCUACAGUCCGACGAUCCCUGCGUUUGGAGGCCCCUGGGCUCUCACCCAGUCCCCACCCGCCUGCAGAGAGGGAACUAGGGCACCCCUUGUUUCUGUUGUUCCCGUGAAUUUUUUUCGCUAUGGGAGGCAGCCGAGGCAACAGAGGAUUGAGCAUCA"}, "B14": {"name": "chr8:93925380:93925481:+|3pUTR|ENSG00000164951|msi1|total|mutant (ssRNA)", "RNA": "GGGAGUUCUACAGUCCGACGAUCAUUUAUUUCUAAAUGUUUUGACUGGGCAUUUUUCUUUUAAUGAAAUAUGUGGACUGCUCCCGCAAACCCUAUUUUCAGCUACUAUUUGAAUAUUCUUGAACACCACCACUGAAGAGUUUCCAACAGAGGAUUGAGCAUCA"}, "B15": {"name": "chr14:88572724:88572825:+|CDS|ENSG00000100722|unk|FALSE|unique (ssRNA)", "RNA": "GGGAGUUCUACAGUCCGACGAUCGUGACACUUACAUAUGGUUCUUCUCGCCCUUCUAUUGAAAUUUAUCGACCACCUGCAAGUAGAAAUGCAGAUAGUGGUGUUCAUUUAAACAGGUUGCAAUUUCAACAGCAGCAGAAUAGUCAACAGAGGAUUGAGCAUCA"}, "B16": {"name": "chr17:42200006:42200107:-|3pUTR|ENSG00000173757|unk|FALSE|unique (ssRNA)", "RNA": "GGGAGUUCUACAGUCCGACGAUCAAGCUGCCGUUUGCCUUGGCUUGGUUUCAUACACUGAUUUAUUUUUCUAUGCCAGGCAGUAGAGUCUCUCUGCCUCUGAGGAGCAGGCUACCCGCAUCCCACUCAGCCCCUCCCUACCCCCAACAGAGGAUUGAGCAUCA"}, "B17": {"name": "ENSG00000087269:stop:overlap|stop_codon|ENSG00000087269|stop_codon|NA|stop_codon (ssRNA)", "RNA": "GGGAGUUCUACAGUCCGACGAUCGGCUGGCUGGUCUCGAAUUCCCGACCUCAGGUAAUCCACCUGCCUUGGCCCCCCAAUUAUAGGUGUGAGCCACAGCACCCAGCCAAAAAAGUAAUUUUUUUUAGAGUAAUAAUGCUAUAACAACAGAGGAUUGAGCAUCA"}, "B18": {"name": "chr5:41382290:41382405:-|CDS|ENSG00000182836|unk|total|mutant (ssRNA)", "RNA": "GGGAGUUCUACAGUCCGACGAUCGGCCAAAAAGCUCAUGCGGAAAUGGUCCGCCACUCAGACAAUGAAUUUUACUGGCCAGCCCGGAGCUGGAAUUCGUUAUUUUGAUCUUCGAAUUUCCACCAAGCCCAGAGACCCCGACAACAACAGAGGAUUGAGCAUCA"}, "B19": {"name": "chr1:71064632:71064733:-|3pUTR|ENSG00000132485|msi1|total|mutant (ssRNA)", "RNA": "GGGAGUUCUACAGUCCGACGAUCGCUAAGACAGGAUUACCCCGGCUUGCCUGAACUUUGGGCAUGGAAGAAAGACUGGAAACCCGUUGGAAACAACAUACUUAUGGAAAAGAAAGUCAGCCUUUUUAUGCUGUUAACAGAUGUCAACAGAGGAUUGAGCAUCA"}, "B20": {"name": "chr1:183142599:183142700:+|CDS|ENSG00000135862|msi1|FALSE|unique (ssRNA)", "RNA": "GGGAGUUCUACAGUCCGACGAUCAACGAGAUUGAAGGCACCCUAAACAAAGCCAAAGAUGAAAUGAAGGUCAGCGAUCUUGAUAGGAAAGUGUCUGACCUGGAGAAUGAAGCCAAGAAGCAGGAGGCUGCCAUCAUGGACUAUCAACAGAGGAUUGAGCAUCA"}, "B21": {"name": "chr1:23091194:23091296:-|CDS|ENSG00000169641|unk|FALSE|unique (ssRNA)", "RNA": "GGGAGUUCUACAGUCCGACGAUCCUCCAGAAGGACCCAAAGUAGCCUCACUGUGUCAGAGGUGCUUACCCGUCGGAAUCGGGUAGGAGACACCAUCACUGUCGCAGCCUGGAACCACUCAGCAAGCAUGGUGAGUUCCAGCCUCAACAGAGGAUUGAGCAUCA"}, "B22": {"name": "ENSG00000160209:stop:overlap|stop_codon|ENSG00000160209|stop_codon|NA|stop_codon (ssRNA)", "RNA": "GGGAGUUCUACAGUCCGACGAUCCCUUGACCUCCUGGGCUGAAGCAAUCUUUCUGCCUCCACCUCCCGAGUGGCUGGGACUAUAGUUGUGCACCAGCACGCCCACCUCCUGCCCAGGGUUGUUACUGGGGUGGUCACGUGGGCCAACAGAGGAUUGAGCAUCA"}}, "note": "In all, about 5,800 sequences were measured (“enrichment r”: median about 0.68, highest 2% from about 11 on). These entries were drawn from the full list."}
{"target": "T1, UNK ZnF1-6 (called full-length) (human, UniProt Q9C0B0 30-357)", "T1 sequence": "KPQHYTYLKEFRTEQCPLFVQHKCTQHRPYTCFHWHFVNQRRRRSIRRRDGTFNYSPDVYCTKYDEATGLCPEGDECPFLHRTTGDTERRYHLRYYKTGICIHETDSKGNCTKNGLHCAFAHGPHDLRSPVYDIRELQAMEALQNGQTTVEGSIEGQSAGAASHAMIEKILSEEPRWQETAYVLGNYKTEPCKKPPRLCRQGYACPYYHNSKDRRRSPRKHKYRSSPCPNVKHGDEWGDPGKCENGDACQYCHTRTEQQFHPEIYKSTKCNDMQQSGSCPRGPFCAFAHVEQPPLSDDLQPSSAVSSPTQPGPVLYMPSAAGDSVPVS", "experiment": "nsRBNS (natural sequence RNA bind-n-seq); RBNS binding buffer (assumed for nsRBNS): 25 mM Tris pH 7.5, 150 mM KCl, 3 mM MgCl2, 0.01% Triton X-100, 500 ug/ml BSA, 20 U/ml SUPERase-In, 4 C; UNK is unkempt and MSI1 is Musashi-1; names of the RNAs are library labels; protein concentration not given here; high values mean tight binding", "units": {"binding signal": "enrichment R"}}
{"binder": "B1", "binding signal": 0.948}
{"binder": "B2", "binding signal": 0.577}
{"binder": "B3", "binding signal": 0.771}
{"binder": "B4", "binding signal": 0.461}
{"binder": "B5", "binding signal": 1.07}
{"binder": "B6", "binding signal": 0.325}
{"binder": "B7", "binding signal": 1.49}
{"binder": "B8", "binding signal": 0.962}
{"binder": "B9", "binding signal": 0.788}
{"binder": "B10", "binding signal": 0.807}
{"binder": "B11", "binding signal": 0.441}
{"binder": "B12", "binding signal": 0.453}
{"binder": "B13", "binding signal": 0.701}
{"binder": "B14", "binding signal": 0.657}
{"binder": "B15", "binding signal": 0.593}
{"binder": "B16", "binding signal": 0.936}
{"binder": "B17", "binding signal": 0.968}
{"binder": "B18", "binding signal": 0.445}
{"binder": "B19", "binding signal": 0.548}
{"binder": "B20", "binding signal": 0.678}
{"binder": "B21", "binding signal": 0.389}
{"binder": "B22", "binding signal": 0.427}
